TRb-SRC2 inh = inhibitors of human thyroid hormone receptor beta-SRC2 interaction | TRbeta-SRC2 peptide binding, fluorescence polarization; receptor liganded with 1 µM T3 | P10828 | Potency, µM (highest dose often 106 µM), inactives show top-dose activity change, negative = inhibition, usual class: inhibitors | 280,000 compounds, 0.065% hits;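 further: plate controls were bound peptide for no effect and peptide without receptor for full effect; nearly all actives have a fitted effect of over 50% in size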
Target sequence (P10828 whole entry, looked up): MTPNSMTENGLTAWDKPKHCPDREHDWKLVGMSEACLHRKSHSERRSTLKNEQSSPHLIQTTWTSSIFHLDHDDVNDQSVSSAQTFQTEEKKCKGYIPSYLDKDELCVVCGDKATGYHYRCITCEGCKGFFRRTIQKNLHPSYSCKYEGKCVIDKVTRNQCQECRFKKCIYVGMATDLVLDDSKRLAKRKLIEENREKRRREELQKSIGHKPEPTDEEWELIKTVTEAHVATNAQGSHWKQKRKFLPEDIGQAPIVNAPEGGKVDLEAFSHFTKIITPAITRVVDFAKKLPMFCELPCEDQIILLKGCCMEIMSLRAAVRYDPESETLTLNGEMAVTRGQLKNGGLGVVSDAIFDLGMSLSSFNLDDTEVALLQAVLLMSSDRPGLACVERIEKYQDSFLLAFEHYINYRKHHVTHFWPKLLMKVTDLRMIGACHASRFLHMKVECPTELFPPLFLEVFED
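Each compound concentration gave % activity, normalized to unbound and bound Texas Red SRC2 controls, from polarization read after 5 hr ambient incubation with T3-loaded human TRb LBD.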
Tau fibril ThT = blocks human tau fibril formation measured by thioflavin T; P10636; Potency, µM (series often up to 57.4 µM), without a hit: at the top dose activity, negative = inhibition, actives largely listed as inhibitors; 270,000 compounds, 2.1% hits; recombinant tau K18 P301L, heparin-induced fibrillization, ThT fluorescence; further: nearly all actives have a fitted effect of over 55% in size
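Using a mix of unlabeled (15 uM) and Alexa 594-labeled (0.24 uM) tau K18 P301L, heparin-triggered fibrillization over 6 hr at 37 C was scored by ThT fluorescence.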
TexasRed fluor = alters Texas Red total fluorescence, flagging assay interference; 280,000 compounds, 0.29% hits; TRb/SRC2 Texas Red total fluorescence interference; AID 1479; Potency, µM (top dose mostly 106 µM), without a hit: at the top dose fluorescence change, negative = quenching; active means well fitted curve in either direction with a large enough effect; inconclusive means small, poorly fitted or top-dose-only effect
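Flags fluorescent or light-absorbing compounds by total fluorescence, S + 2P, at 555 nm excitation and 632 nm emission. Mixture: 20 nM Texas Red SRC2 peptide, 0.6 uM human TRb LBD, 1 uM T3, 5% DMSO; compound exposure 5 h at ambient temperature.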
Tau fibril FP = inhibitors of human tau fibril formation | K18 P301L tau heparin fibrillization, Alexa594 FP, 6 h | Potency, µM (series often up to 57.7 µM), without a hit: at the highest dose activity, negative = inhibition, usual class: inhibitors | 280,000 compounds, 0.39% hits; further: nearly all actives have a fitted effect of over 55% in size
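Recombinant K18 P301L […], labeled with Alexa 594 at 0.24 uM over 15 uM unlabeled; heparin inducer 20 uM final; 37 C, 6 hr; FP endpoint.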
Tau fluor counter = counter-screen for tau fibril formation inhibitors. tau K18 P301L (four-repeat tau fragment) Alexa594 fluorescence, heparin fibrillization. Potency, µM (series often up to 57.7 µM), inactives show top-dose activity change, negative = decrease. 280,000 compounds, 0.93% hits; further: nearly all actives have a fitted effect of over 55% in size
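Human K18 P301L tau (15 uM unlabeled plus 0.24 uM Alexa 594-labeled, final) in 100 mM sodium acetate pH 7 was mixed with compound and 20 uM heparin and incubated 6 hr at 37 C.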
The depositor's hits bear a star; ? = inconclusive; / = no result shown; [ ] = dose if it differs, or a comment. Sampled rows, rich in hits. Any-hit rate of the full collection: about 3.1%. Unless noted, the call rests on the fitted dose curve; in most records, active means well fitted curve in the direction sought with a large enough effect; inconclusive means small, poorly fitted or top-dose-only effect, or another doubt; inactive means no such curve, though single readings can be large; an effect the other way counts as inactive or inconclusive. Unless noted, on the % scale 0 is the no-effect control and ±100 the full control effect; potency means the concentration at half of the fitted maximal effect.

SMILES	TRb-SRC2 inh	Tau fibril ThT	TexasRed fluor	Tau fibril FP	Tau fluor counter
N#Cc1c(N)sc(=S)c2c1CCN(Cc1ccccc1)C2	?	1.26µM*	?	?	?
Cc1cc(C(F)F)n2nc(C(=O)Nc3ccc(F)c(Cl)c3)nc2n1	-3.9%	-3.1%	?	-2.7%	-3.3%
CC(=C\c1ccccc1)/C=C1/SC(=S)N(CCC(=O)Nc2ccccn2)C1=O	0.0%	?	0.6%	-1.3%	-14.2%
N#CC1=C(S)N=C(N)C(c2nc(-c3ccccc3)cs2)C12CCCC2 (stereo unspecified)	-18.9%	28.2µM*	-0.4%	?	?
COc1ccc2[nH]c3c(NCCN(C(C)C)C(C)C)ncnc3c2c1	3.7%	-9.1%	-3.9%	5.0%	-25.8%
c1ccc(CN2CCN(C3=Nc4cccc5cccc3c45)CC2)cc1	3.8%	?	-2.3%	-3.2%	-16.7%
Cc1cc(C)c(C)c(C(=O)c2ccccc2C(=O)O)c1C	-3.6%	-0.9%	-3.6%	-1.7%	6.5%
NC(=O)C1CCN(C2=C(NS(=O)(=O)c3ccccc3)C(=O)c3ccccc3C2=O)CC1	1.6%	?	-4.3%	4.8%	-26.8%
O=C(CCCC(=O)N1CCN(c2ccc([N+](=O)[O-])cc2)CC1)c1ccccc1	-1.0%	2.24µM*	-2.0%	5.7%	-8.4%
Cn1cccc1/C=N/n1cnnc1	7.3%	-4.4%	0.6%	-1.4%	-7.2%
CCCCCC[N+](C)(C)CCSSCC[N+](C)(C)CCCCCC	-19.6%	7.08µM*	-1.7%	?	-23.1%
Cc1c(Nc2ncccc2C(=O)O)cccc1C(F)(F)F	1.2%	-4.0%	-1.6%	3.5%	-4.9%
CCOc1ccccc1NC(=O)c1nn(C)c2c1CSc1ccccc1-2	-3.2%	?	-3.0%	-4.8%	11.2µM*[quencher]
COc1ccc(/C=C2\CCC/C(=C\C=N\N(C)C)C2=O)cc1	1.1%	2.51µM*	-5.8%	0.2%	-29.2%
Nc1ccc(N(CCO)CCO)cc1	?	11.2µM*	28.0%	15.8µM*	?
Nc1ccc(-n2nnnc2CN2CCOCC2)cc1	3.9%	-3.0%	0.2%	2.6%	-3.2%
CCOC(=O)c1c(NC(=O)c2cc(CC)on2)sc(C)c1C	-2.3%	?	3.5%	-20.5%	-19.9%
CCCc1cc(C(=O)Cc2nc3ccccc3s2)c(O)cc1O	-2.4%	25.1µM*	-1.6%	-0.3%	20µM*[quencher]
CC[C@@H]1C(c2ccccc2)=NN(c2ccc(Br)cc2)[C@H]1C(=O)N1CCOC1=O	8.7%	?	3.7%	11.3%[81.3 µM]	7.94µM*[quencher]
CCOC(=O)c1c(NC(=O)CSc2c[nH]c3ccccc23)sc2c1CCC2	4.6%	-6.8%	-1.4%	?	10µM*[quencher]
Cc1[nH]n(C(N)=S)c(=O)c1N=Nc1ccc(S(=O)(=O)N2CCCCCC2)cc1	-8.0%	25.1µM*	-11.1%	6.7%	-25.6%
CC1(C)CC(=O)C(N=Nc2ccc3ncsc3c2)=C(O)C1	-21.7%	?	2.0%	4.8%	-9.6%
Cc1nc(NCc2ccco2)c2c(C)c(C)sc2n1	-7.8%	-9.4%	-2.7%	-4.4%	-9.1%
CCOC(=O)Cc1nnc(NC(=O)CSc2nnc3c4ccccc4n(C)c3n2)s1	2.3%	?	-3.1%	-4.3%	-13.3%
CCN(c1ccccc1)S(=O)(=O)c1ccc2[nH]cc(C(=O)NCc3ccc(C)cc3)c(=O)c2c1	-12.3%	11.4%	-54.8%	3.55µM*	?
SMILES	TRb-SRC2 inh	Tau fibril ThT	TexasRed fluor	Tau fibril FP	Tau fluor counter
OC1c2ccccc2N=C2CCCN21 (stereo unspecified)	-1.9%	/	0.8%	/	/
Cc1ccc(-c2onc(C)c2C)cc1S(=O)(=O)N1CCCCC1	2.2%	-7.7%	-1.5%	6.3%	-18.8%
CC(C)Cn1nc(NC(=O)c2cccc(Cl)c2)c2cc3ccccc3nc21	-27.1%[53 µM]	?	1413µM*[quencher]	-0.6%	?
O=C(N=Nc1c(O)[nH]c2ccc([N+](=O)[O-])cc12)c1ccccc1Cl	-3.6%	?	0.9%	11.9%	-24.9%
O=C(CSc1nc(-c2ccc(F)cc2)[nH]c1-c1ccc(F)cc1)Nc1ccc2c(c1)OCCO2	1.9%	?	-1.9%	-13.8%	8.91µM*[quencher]
C[C@H](N)C(=O)N[C@@H](CO)C(=O)N[C@H](C(=O)N[C@H](C(=O)N[C@H](C(=O)N[C@@H](CC(N)=O)C(=O)N[C@@H](Cc1ccc(O)cc1)C(=O)N[C@H](C(=O)O)[C@@H](C)O)[C@@H](C)O)[C@@H](C)O)[C@@H](C)O	-1.3%	/	1.2%	/	/
